Drawing on PubChem BioAssay, this text covers composite z-score and z-score for 14 compounds.

Calls of active or inactive are those of the source.

Experiment [1] deals with PRMT1 (protein arginine N-methyltransferase 1). Put plainly: small molecules binding arginine methyltransferase PRMT1 – biochemical, small-molecule microarray, 635 nm fluorescence, primary screen (AID 1088).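 Further: binding of Prmt1 protein to compounds spotted on small-molecule microarray slides.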 The settings on record: higher = more signal.
Experiment [2] can be described thus: growth effects on S. cerevisiae YJM789 – YJM789 clinical isolate, OD600, 24 h, basal, primary screen (AID 1089).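 Further: growth of clinical yeast isolate S. cerevisiae YJM 789 seeded 1000 cells per well; test concentration not given here.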 Conditions: higher = more signal, called active from +8 up or from −8 down.
Experiment [3] in a line: S. pombe growth modifiers, basal conditions – strain 972, OD600, 24 h, no modulator, primary screen (AID 1090).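 Further: basal condition with compound alone and no growth modifier present; test concentration not given here.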 The settings on record: S. pombe 972 growth, higher = more signal, called active from +8 up or from −8 down.
Experiment [4] is described as follows: budding yeast growth modifiers under rapamycin – strain BY4716, OD600, 96 h, primary screen (AID 1091). Further: test concentration not given here. The settings on record: S. cerevisiae BY4716 + rapamycin, higher = more signal, called active from +8 up or from −8 down.
Experiment [5] addresses Torsin-1A-interacting protein 2 (Homo sapiens) (UniProt Q8NFQ8). Put plainly: small molecules binding lysate-expressed LULL1 – cell lysate, human LULL1 lysate, 635/667 nm fluorescence, primary screen (AID 1092).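 Further: probe is lysate of COS7 cells overexpressing human LULL1; score merges per-feature 667 nm fluorescence with signal-to-noise.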 The settings on record: small-molecule microarray, hLULL1 lysate binding, 635 nm fluorescence; higher = more signal.
Experiment [6] in a line: optical density change of DRC41 E. coli – strain DRC41, OD650, 24 h, E. coli filamentation project, primary screen (AID 1093).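 Further: MC1000 strain lacking acrAB efflux and sulA so SOS filamentation is blocked; test concentration not given here.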 The settings on record: E. coli DRC41 growth, higher = more signal, called active from +8 up or from −8 down.
Experiment [7] in a line: probe aLefty2 binding to arrayed compounds – biochemical, biotinylated probe, 635/667 nm fluorescence, primary screen (AID 1094).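 Further: score merges spot fluorescence near 667 nm with spot signal-to-noise ratio.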 Conditions: small-molecule microarray, higher = more signal.
For experiment [8], the system named is Noggin (protein binding on small-molecule microarray). Put plainly: small molecules binding Noggin protein – biochemical, 635/667 nm fluorescence, primary screen (AID 1095).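 Further: score merges 667 nm feature fluorescence with signal to noise over triplicate slides.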 The settings on record: 635 nm fluorescence, higher = more signal.
In experiment [9] the target is Neurogenic locus notch homolog protein 3 (Homo sapiens) (UniProt Q9UM47). Kind of experiment: small molecules binding NOTCH3 protein – biochemical, 635/667 nm fluorescence, primary screen (AID 1096). Conditions: small-molecule microarray, 635 nm fluorescence, higher = more signal.
Neurogenic locus notch homolog protein 3 (Homo sapiens), sequence (Q9UM47 whole entry, looked up): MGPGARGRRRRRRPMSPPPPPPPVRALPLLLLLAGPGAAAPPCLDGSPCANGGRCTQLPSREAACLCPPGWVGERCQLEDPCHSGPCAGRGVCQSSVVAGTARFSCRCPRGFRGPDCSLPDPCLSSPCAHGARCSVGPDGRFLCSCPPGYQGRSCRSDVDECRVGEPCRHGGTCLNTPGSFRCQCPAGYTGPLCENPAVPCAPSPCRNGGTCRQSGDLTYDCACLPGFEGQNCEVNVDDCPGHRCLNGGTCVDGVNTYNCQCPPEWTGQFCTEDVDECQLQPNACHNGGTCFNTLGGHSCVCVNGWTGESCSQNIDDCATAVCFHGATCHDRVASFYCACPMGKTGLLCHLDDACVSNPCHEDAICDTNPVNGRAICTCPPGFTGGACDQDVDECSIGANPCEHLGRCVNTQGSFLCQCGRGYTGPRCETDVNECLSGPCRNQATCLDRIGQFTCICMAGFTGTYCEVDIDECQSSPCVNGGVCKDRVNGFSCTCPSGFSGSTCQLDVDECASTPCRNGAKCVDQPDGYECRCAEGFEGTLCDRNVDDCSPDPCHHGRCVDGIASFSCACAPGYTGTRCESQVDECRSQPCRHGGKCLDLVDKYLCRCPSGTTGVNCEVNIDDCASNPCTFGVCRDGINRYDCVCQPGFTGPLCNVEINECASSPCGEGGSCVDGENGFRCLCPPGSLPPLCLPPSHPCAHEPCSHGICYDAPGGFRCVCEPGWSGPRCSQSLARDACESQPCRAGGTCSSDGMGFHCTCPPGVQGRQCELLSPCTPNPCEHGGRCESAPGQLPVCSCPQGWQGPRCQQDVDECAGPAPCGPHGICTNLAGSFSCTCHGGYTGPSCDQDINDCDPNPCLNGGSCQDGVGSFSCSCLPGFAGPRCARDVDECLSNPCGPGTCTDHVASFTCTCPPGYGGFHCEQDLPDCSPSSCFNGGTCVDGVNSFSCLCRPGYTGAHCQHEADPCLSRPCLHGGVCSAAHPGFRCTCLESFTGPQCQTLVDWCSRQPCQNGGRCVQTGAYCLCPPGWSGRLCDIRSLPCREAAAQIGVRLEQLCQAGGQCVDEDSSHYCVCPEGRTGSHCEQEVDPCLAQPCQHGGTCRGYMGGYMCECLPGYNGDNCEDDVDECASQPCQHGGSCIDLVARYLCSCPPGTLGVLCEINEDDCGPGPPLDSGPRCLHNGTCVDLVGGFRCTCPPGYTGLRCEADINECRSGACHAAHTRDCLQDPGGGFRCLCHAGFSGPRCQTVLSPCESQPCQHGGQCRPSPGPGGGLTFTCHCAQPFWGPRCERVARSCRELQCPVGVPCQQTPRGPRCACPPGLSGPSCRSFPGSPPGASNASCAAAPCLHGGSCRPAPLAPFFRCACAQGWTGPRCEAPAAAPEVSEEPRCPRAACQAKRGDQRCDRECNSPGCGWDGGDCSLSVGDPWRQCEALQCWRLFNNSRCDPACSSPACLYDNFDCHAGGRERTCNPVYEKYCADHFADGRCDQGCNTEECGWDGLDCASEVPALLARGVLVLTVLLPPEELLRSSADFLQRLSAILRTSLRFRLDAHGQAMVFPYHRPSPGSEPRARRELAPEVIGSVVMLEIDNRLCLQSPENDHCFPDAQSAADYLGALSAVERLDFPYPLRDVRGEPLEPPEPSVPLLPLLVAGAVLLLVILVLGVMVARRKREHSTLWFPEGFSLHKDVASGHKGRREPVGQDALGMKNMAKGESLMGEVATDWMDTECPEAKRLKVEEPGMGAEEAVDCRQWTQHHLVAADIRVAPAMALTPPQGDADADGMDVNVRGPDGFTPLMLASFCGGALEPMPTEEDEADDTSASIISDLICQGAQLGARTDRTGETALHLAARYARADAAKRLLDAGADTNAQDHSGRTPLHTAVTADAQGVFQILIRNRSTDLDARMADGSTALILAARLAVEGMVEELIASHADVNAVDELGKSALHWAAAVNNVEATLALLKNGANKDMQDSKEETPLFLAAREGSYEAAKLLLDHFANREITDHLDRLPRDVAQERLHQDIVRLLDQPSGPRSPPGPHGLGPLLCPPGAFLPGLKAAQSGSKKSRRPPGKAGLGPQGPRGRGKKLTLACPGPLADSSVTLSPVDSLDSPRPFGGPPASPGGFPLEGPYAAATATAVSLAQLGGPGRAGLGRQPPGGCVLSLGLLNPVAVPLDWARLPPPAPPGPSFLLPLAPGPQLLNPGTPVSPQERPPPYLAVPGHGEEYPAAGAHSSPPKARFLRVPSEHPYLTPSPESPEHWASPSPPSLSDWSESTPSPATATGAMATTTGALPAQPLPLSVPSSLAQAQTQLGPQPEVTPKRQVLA
Experiment [10] can be described thus: probe aEGFR binding to arrayed compounds – biochemical, biotinylated probe, 635/667 nm fluorescence, primary screen (AID 1097).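 Further: probe is a biotinylated anti-EGFR antibody binding compounds printed on slides; score combines fluorescence near 667 nm and signal to noise of each spot.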 The settings on record: small-molecule microarray, higher = more signal.

Torsin-1A-interacting protein 2 (Homo sapiens), sequence (Q8NFQ8 whole entry, looked up): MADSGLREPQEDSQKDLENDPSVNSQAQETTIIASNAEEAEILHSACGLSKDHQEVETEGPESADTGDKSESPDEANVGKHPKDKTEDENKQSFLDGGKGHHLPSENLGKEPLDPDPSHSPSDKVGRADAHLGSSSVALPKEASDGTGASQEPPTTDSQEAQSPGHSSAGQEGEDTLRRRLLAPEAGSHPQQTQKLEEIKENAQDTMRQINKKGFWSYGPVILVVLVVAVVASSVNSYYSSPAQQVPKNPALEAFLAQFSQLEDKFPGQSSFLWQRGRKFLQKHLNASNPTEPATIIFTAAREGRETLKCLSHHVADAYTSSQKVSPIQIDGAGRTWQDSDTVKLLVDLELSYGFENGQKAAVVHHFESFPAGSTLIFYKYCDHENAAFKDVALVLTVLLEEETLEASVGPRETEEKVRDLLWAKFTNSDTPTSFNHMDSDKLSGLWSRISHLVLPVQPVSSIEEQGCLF

For the compound `C=CCC(OC(C)=O)[C@@H]1[C@@H](N(Cc2cc3ccccc3o2)C(=O)Cc2ccc(F)cc2)c2cc(OCCCO)ccc2N1C(=O)c1ccc2ccccc2n1` (stereo not given in full), the composite z-score in [1] was -0.22; in experiment [5], -0.136; in [7], 0.055; in [8], -0.145; in experiment [9] it was -0.814; in experiment [10], -0.0573. Also, the z-score in experiment [2] is -0.271 (inactive); in experiment [3], -0.448 (inactive); in experiment [4], -0.258 (inactive); in [6] it was -0.494 (inactive).

Consider `CC=CC(O)C1C=CC2C(=O)N(C)C(=O)C2N1N1CCCCC1` (stereo not given), for which the composite z-score in [1] was 1.34; in [5], 3.52; in [7], 0.0974; in experiment [8], 0.605; in [9], 1.09; in experiment [10] it was -0.115. The z-score in experiment [2] was -0.322 (inactive); in [3], 1.01 (inactive); in [4] it was -0.207 (inactive); in [6], -1.53 (inactive).

For the compound `COCCOC(=O)N1C(=O)[C@@]2(c3cc(C#CC4(O)CCCCCC4)ccc31)[C@H](C(N)=O)[C@H]1C(=O)O[C@H](c3ccccc3)[C@H](c3ccccc3)N1[C@@H]2c1ccc(O)cc1`, the composite z-score in experiment [1] is 1.55; in experiment [5] it was 2.41; in experiment [7] it was -0.0009; in experiment [8] it was 1.53; in [9] it was 1.12; in experiment [10], -0.0418. For the same compound, the z-score was 0.121 (inactive) in [2], 0.182 (inactive) in experiment [3], 0.523 (inactive) in experiment [4] and -0.426 (inactive) in [6].

Turning to `CC(C)C(CO)N1C(=O)[C@]2(C)C3C(=O)OCCC/C=C\[C@H]3OC23C=CCN(c2ccc(Cl)cc2)C(=O)[C@@H]13` (stereo not given in full), the composite z-score is 0.88 in experiment [1]; 3.28 in experiment [5]; -0.0458 in [7]; -0.608 in [8]; 0.0253 in experiment [9]; -0.155 in [10]. Besides, the z-score in experiment [2] is -0.579 (inactive); in experiment [3], -1.14 (inactive); in experiment [4] it was -0.268 (inactive); in experiment [6], -0.718 (inactive).

With `C=C(C(=O)CC[C@H](OC(C)=O)c1cccc(OCCO)c1)C(C)C`, the composite z-score in [1] is 0.385; in experiment [5], 0.355; in experiment [7], -0.121; in [8], -0.621; in [9], -0.594; in experiment [10], -0.113. Moreover, the z-score in experiment [2] is 0.574 (inactive); in experiment [3] it was -0.299 (inactive); in experiment [4], -0.0905 (inactive); in experiment [6], 1.04 (inactive).

In the case of `CC(C)(C)N1CC=CC23O[C@@H]4C=CCOC(=O)[C@@H]4[C@H]2C(=O)N(CCCO)[C@@H]3C1=O` (stereo not given in full), the composite z-score in experiment [1] was -0.768; in [5] it was -0.558; in experiment [7], -0.147; in experiment [8], -1.62; in [9], -1.54; in experiment [10] it was -0.314. Besides, the z-score in experiment [2] was 0.149 (inactive); in [3], 0.0155 (inactive); in [4] it was -0.288 (inactive); in experiment [6] it was 1.27 (inactive).

As to `CCOC(=O)C[C@H]1[C@H](OC(=O)c2ccc(-c3ccccc3)cc2)[C@@H](NC(=O)C2CCCCC2)c2cc(OCCCO)ccc2N1C(=O)c1ccccc1`, the composite z-score was 0.5 in experiment [1]; 1.44 in experiment [5]; -0.13 in experiment [7]; 0.714 in [8]; 0.855 in experiment [9]; -0.113 in [10]. Besides, the z-score is 0.285 (inactive) in experiment [2], 0.881 (inactive) in [3], 1.29 (inactive) in experiment [4] and -0.964 (inactive) in [6].

Turning to `CC(C)(C)OC(=O)CC[C@]1(C(=O)O)N=C(c2ccc(OCCCO)cc2)O[C@H]1c1ccccc1CN=[N+]=[N-]`, the composite z-score in experiment [1] was -0.619; in [5], 2; in experiment [7], -0.0991; in experiment [8], -0.465; in experiment [9], 0.168; in [10], -0.103. In addition, the z-score is 0.832 (inactive) in [2], 0.291 (inactive) in experiment [3], -0.683 (inactive) in experiment [4] and 0.275 (inactive) in experiment [6].

On to `COc1ccccc1CN1C(=O)c2ccccc2[C@](Cc2ccccc2I)(C(=O)NC(C)C)[C@@H]1c1ccc(CO)cc1`, for which the composite z-score in [1] is 1.53; in experiment [5] it was 2.05; in experiment [7] it was -0.158; in experiment [8], 1.22; in experiment [9], 1.06; in experiment [10] it was 0.0583. For the same compound, the z-score in [2] is 0.188 (inactive); in experiment [3], 0.0889 (inactive); in experiment [4], 0.152 (inactive); in experiment [6], -1.01 (inactive).

Regarding `C=CCNC(=O)[C@H]1[C@@H]2C(=O)O[C@@H](c3ccccc3)[C@@H](c3ccccc3)N2[C@@H](c2ccccc2OCCO)[C@]12C(=O)N(C(=O)OCCOC)c1ccc(C#CC3=CCCCC3)cc12`, the composite z-score in [1] amounted to 1.55; in experiment [5], 2.38; in [7], 0.304; in experiment [8] it was 0.843; in experiment [9], 1.05; in [10], 0.34. Besides, the z-score in experiment [2] was 1.85 (inactive); in experiment [3], -1.02 (inactive); in experiment [4], 4.29 (inactive); in [6], 1.23 (inactive).

On to `COCCOC(=O)N1C(=O)[C@@]2(c3cc(C#CC4=CCCCC4)ccc31)[C@H](c1ccccc1OCCO)N1[C@H](c3ccccc3)[C@H](c3ccccc3)OC(=O)[C@H]1[C@@H]2C(=O)N1CCc2cc(OC)c(OC)cc2C1`, for which the composite z-score in experiment [1] was 1.55; in [5], 0.889; in experiment [7], -0.479; in experiment [8] it was 0.676; in [9], 1.08; in experiment [10], -0.33. For the same compound, the z-score in experiment [2] was 1.83 (inactive); in [3], 0.819 (inactive); in experiment [4], 3.63 (inactive); in experiment [6] it was -0.0749 (inactive).

On to `CCCN1C(=O)[C@]2(Cc3ccccc3)N=C(c3ccc(OCCCO)cc3)O[C@@H]2c2ccccc21`, for which the composite z-score was 1.54 in experiment [1]; 3.26 in experiment [5]; -0.0159 in [7]; 1.74 in experiment [8]; 1.13 in experiment [9]; -0.0605 in experiment [10]. Moreover, the z-score is -0.128 (inactive) in experiment [2], -1.88 (inactive) in experiment [3], 0.585 (inactive) in experiment [4] and 1.05 (inactive) in experiment [6].

`C=CCOC(=O)[C@H]1[C@@H]2C(=O)O[C@@H](c3ccccc3)[C@@H](c3ccccc3)N2[C@@H](c2ccc(OCCOC(=O)[C@H]3C[C@H]4C(=O)N[C@@H](Cc5ccccc5)C(=O)N4[C@H]3c3ccc(O)cc3)cc2)[C@]12C(=O)Nc1ccc(I)cc12`: the composite z-score is 1.55 in experiment [1]; 2.39 in [5]; -0.0267 in experiment [7]; 1.69 in experiment [8]; 1.05 in [9]; -0.118 in experiment [10]. For the same compound, the z-score was 0.827 (inactive) in experiment [2], 1.36 (inactive) in experiment [3], 3.95 (inactive) in experiment [4] and -0.305 (inactive) in experiment [6].

As for `C=CCN1C(=O)[C@@]2(O[C@@H](CCO)[C@H]([Si](C)(C)c3ccc(OC)cc3)[C@H]2C)c2cc(N3C(=O)c4ccccc4Oc4ccccc43)ccc21`, the composite z-score is 0.0455 in experiment [1]; 1.65 in experiment [5]; -0.0665 in experiment [7]; 0.514 in [8]; 0.612 in experiment [9]; -0.135 in [10]. Also, the z-score in experiment [2] was 1.34 (inactive); in experiment [3], 0.237 (inactive); in experiment [4], 9.42 (active); in [6], 2.15 (inactive).
